Out of some 16,000 compounds screened, about 5,100 (32%) were called active. Another 25% or so got no clear call; they are omitted. This is one part of the list. Unmarked numbers belong to inactive results. Calls follow the shape of the dose curve; as a rule, active = well fitted curve in the direction sought with a large enough effect; inconclusive = small, poorly fitted or top-dose-only effect, or effect the other way; inactive = no such curve, though single readings can be large or run the other way.
% is scaled to controls: 0 for no effect and ±100 for the full control effect.

The target of this assay is Cytochrome P450 3A4 (Homo sapiens) (UniProt P08684). In words: Cytochrome panel assay with activity outcomes. As to conditions: recombinant CYP, pro-luciferin dealkylation, luminescence, p450-cyp3a4; series mostly up to 57.1 µM; activity, negative = inhibition: at the top concentration.
Chain of Cytochrome P450 3A4 (Homo sapiens) (P08684 whole entry, looked up): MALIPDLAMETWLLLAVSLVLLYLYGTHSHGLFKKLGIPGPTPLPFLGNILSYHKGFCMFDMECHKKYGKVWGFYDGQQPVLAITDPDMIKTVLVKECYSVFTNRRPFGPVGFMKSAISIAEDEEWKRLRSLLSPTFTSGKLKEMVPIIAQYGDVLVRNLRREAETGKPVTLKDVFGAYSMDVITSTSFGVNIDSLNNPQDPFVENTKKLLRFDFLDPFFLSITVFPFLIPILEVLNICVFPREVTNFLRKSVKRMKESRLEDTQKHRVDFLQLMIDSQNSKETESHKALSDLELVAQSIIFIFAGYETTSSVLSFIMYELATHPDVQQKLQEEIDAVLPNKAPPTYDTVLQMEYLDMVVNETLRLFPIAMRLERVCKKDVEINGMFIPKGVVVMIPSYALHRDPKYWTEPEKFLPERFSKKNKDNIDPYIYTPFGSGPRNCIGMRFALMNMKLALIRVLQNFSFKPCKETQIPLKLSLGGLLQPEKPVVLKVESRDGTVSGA
For orientation: AC50 means the midpoint of the concentration-response curve, whichever way the signal moves. For `COc1ccc(CCNC(=O)C2CCCN(Cc3nc(-c4cccc(Cl)c4)oc3C)C2)cc1OC` (stereo not drawn), the AC50 was 2 µM (active). Take `Cn1c(=O)cc(SCC(=O)NCCCN2CCOCC2)c2ccc(Cl)cc21`: the AC50 was 7.94 µM (active). As to `CCSc1nnc(NC(=O)CSc2nc3c(cc2C#N)CCCC3)s1`, the AC50 was 10 µM (active). For `COc1ccccc1CCn1c(=O)c(-c2cn(C)c3ccccc23)nc2cncnc21`, the AC50 is 2.51 µM (active). Take `CCOc1ccc(NC(=O)c2nnn(CC(=O)Nc3ccccc3OC)c2N)cc1`: the “activity, negative = inhibition” value is 10.2%. On to `CN1CCN(c2ccc([N+](=O)[O-])cc2C(=O)N2CCOCC2)CC1`, for which the “activity, negative = inhibition” value was -0.527%. Take `COc1ccc(NS(=O)(=O)c2ccc(I)cc2)cc1N1CCN(C)CC1`: the “activity, negative = inhibition” value is -53%. As for `CC(C)C(=O)NCCCc1ccccc1`, the activity, negative = inhibition was 2.86% [at 11.4 µM]. In the case of `O=C(Nc1ccccn1)c1ccco1`, the AC50 entry is “inactive”. Regarding `O=C(c1ccco1)N1CCC2(CCCN(C(c3ccccc3)c3ccccc3)C2)CC1`, the AC50 was 12.6 µM (active). Consider `CC(/C=N/NC(=O)c1cccc([N+](=O)[O-])c1)=C\c1ccccc1`, for which the “activity, negative = inhibition” value was -14.1%. For the molecule `COCC(=O)N1CCC2(CCCN(C(=O)Nc3cccc(F)c3)C2)CC1`, the “activity, negative = inhibition” value is -23.5%. Take `CC1(C)Cc2ccccc2C(N/N=C/c2cccc(F)c2)=N1`: the activity, negative = inhibition was 14.5% [at 2.29 µM].

On to `O=C(NC1CCCCCC1)c1cccs1`, for which the AC50 is 14.1 µM (active). Turning to `C[C@@H](CN1CCC(Cc2ccccc2)CC1)[C@@H](O)c1ccc(O)cc1`, the “activity, negative = inhibition” value was 27.3%. In the case of `Cc1nn(C(=O)c2ccco2)c(C)c1Sc1ccc(Br)cc1`, the “activity, negative = inhibition” value was -4.98%.

Regarding `Cn1c(=O)c2c(ncn2CC(COCc2ccccc2Cl)OCc2ccccc2Cl)n(C)c1=O` (stereo not drawn), the AC50 was 7.94 µM (active). Regarding `Cc1ccc(C)c(S(=O)(=O)NC(CC(C)C)C(=O)O)c1` (stereo not drawn), the “activity, negative = inhibition” value is -37.6%. For the molecule `CCCC/C=C/C(NC(=O)c1ccc(-c2ccccc2)cc1)c1ccccc1` (stereo not drawn), the “activity, negative = inhibition” value was -9.93%. `COc1ccc(-c2ccc3c(n2)CCCN3C[C@H](O)CN2CCCc3nc(-c4ccc(Br)cc4)ccc32)cc1`: the activity, negative = inhibition was -28.9% [at 11.4 µM]. `COC(=O)CSc1ncc(OC)c(OC)n1`: the “activity, negative = inhibition” value was -5.02%. For the molecule `CCn1c(SCC(=O)c2ccc3ccccc3c2)nnc1-c1cccs1`, the AC50 was 3.98 µM (active). `CCCCCCC/C=C\CCCCCCCCC(=O)O`: the “activity, negative = inhibition” value was -7.01%.

Regarding `CCCCCCCCCCCCCCCCCCc1ccc(C(=O)/C=C\C(=O)O)cc1`, the “activity, negative = inhibition” value is -8.11%. Take `CC(=O)Nc1ccc(Cc2ccc3[nH]c(=O)cc(C)c3c2)cc1`: the “activity, negative = inhibition” value was -20.4% [at 11.4 µM].

On to `CCC(C)(C)n1nnnc1C(c1cc2cc3c(cc2[nH]c1=O)OCO3)N1CCCCC1` (stereo not drawn), for which the half-maximal activity concentration (AC50) is 1.58 µM (active). Turning to `COc1ccc(-c2ccc(/C=C3\C(=O)N(c4ccccc4)N=C3c3ccccc3)o2)c([N+](=O)[O-])c1`, the AC50 was 2 µM (active). For the molecule `C[C@H]1CN(CCO)CCN1c1ccccc1`, the activity, negative = inhibition is 14.2% [at 11.4 µM]. In the case of `NC(=O)c1csc(-c2ccc(CO)o2)n1`, the activity, negative = inhibition is -8.17% [at 11.4 µM]. For `CC(=O)Nc1ccc(S(=O)(=O)NC(CC(=O)NCCC2=CCCCC2)C(C)C)cc1` (stereo not drawn), the AC50 is 15.8 µM (active). Turning to `CCc1cc2c(nc1CC)CCN(CC/C(C)=N/O[C@@H](C)c1cc(-c3c(C)cc(C)cc3C)no1)C2`, the AC50 is 3.98 µM (active). Still for that read-out and setting: the value for `CN(C1CCCCC1)S(=O)(=O)c1ccc(NC(=S)NC(=O)c2cccs2)cc1` was 3.98 µM (active); that for `CN(C)C(=O)c1ccc(-c2cncnc2NCc2ccccc2)cc1` was 2.51 µM (active); that for `O=C(CCN1C(=O)C2C3C=CC(C3)C2C1=O)NCCN1CCCc2ccccc21` (stereo not drawn) was 3.98 µM (active). Turning to `CC1CN(C(NC(=O)C(C)(C)C)C(Cl)(Cl)Cl)CC(C)O1` (stereo not drawn), the “activity, negative = inhibition” value was -27.5%.

In the case of `Cc1cc(C(=O)CSc2nnc(-c3ccccc3)o2)c(C)n1CC1COc2ccccc2O1` (stereo not drawn), the AC50 was 2.24 µM (active). As to `CCOC(=O)N1N=C(c2ccccc2)CC1(O)C(F)(F)F` (stereo not drawn), the activity, negative = inhibition is 2.59% [at 11.4 µM]. Consider `Cc1ccc(C(=O)Nc2cc(Cl)ccc2OC(=O)c2ccc(C)cc2)cc1`, for which the activity, negative = inhibition is -3.15% [at 2.29 µM]. In the case of `CCOC(=O)C1=C(CN2c3ccccc3CC2C)NC(=O)NC1c1ccccc1` (stereo not drawn), the AC50 was 15.8 µM (active). Same read-out and setting: the value for `CNc1ccc(Br)cc(C(=O)/C=C/c2ccc3c(c2)OCO3)c1=O` was 11.2 µM (active). Turning to `CCOc1cc(NC(=S)NCC2CCCO2)c(OCC)cc1NC(=O)c1cccc(C)c1` (stereo not drawn), the AC50 was 12.6 µM (active). The same measure, in the same setting: the figure for `Cc1noc(C)c1-c1nc(Nc2ccccc2)c2ccccc2n1` is 6.31 µM (active).

For `CC(C)CN1CCC2(CC1)CCN(S(=O)(=O)c1ccccc1)CC2`, the “activity, negative = inhibition” value is -5.33%. Regarding `N#CCSc1nc2ccc(N3CCCCC3)cc2c(=O)n1Cc1ccccc1`, the AC50 was 7.08 µM (active). As to `O=C(c1nn(Cc2ccccc2)c(=O)c2ccccc12)N1CCN(C/C=C/c2ccccc2)CC1`, the AC50 was 2.24 µM (active). With `Cc1noc(C)c1-c1ccc2ncnc(N(C)Cc3ccco3)c2c1`, the AC50 is 25.1 µM (active). Regarding `CCNC(=O)COC(=O)c1cc(=O)[nH]c2ccccc12`, the “activity, negative = inhibition” value was 15.8%. On the same count and under the same terms, the figure for `CNNCc1ccc(C(=O)NC(C)C)cc1` is -12.2% [at 25.6 µM].

The values are drawn from PubChem BioAssay AID1851 (National Center for Advancing Translational Sciences (NCATS), 2009).
